Results from PubChem BioAssay (NCATS).
Several values for one entry are separate records, joined by “and”; a condition that tells them apart may be missing. Identical values can stand only once. Records with an inconclusive call do not appear. Values without a mark were called inactive. Activity calls are given as the source filed them. The call rests on the fitted dose curve; in most records, active means well fitted curve in the direction sought with a large enough effect; inconclusive means small, poorly fitted or top-dose-only effect, or another doubt; inactive means no such curve, though single readings can be large; an effect the other way counts as inactive or inconclusive.

What was measured:
JEG-3 = assay: Primary qHTS to identify gynecologic anti-cancer compounds using libraries of approved drugs and bioactive compounds (AID 1345084); conditions: Gynecologic cancer cell panel viability, ATPlite luminescence, 48 h; series mostly up to 57.5 µM; further: nearly all actives have a fitted effect of over 55% in size
Procedure, shortened: (§1)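 In this quantitative HTS, cell killing is estimated from loss of ATP-dependent luciferase light. Cells see five compound concentrations over a 48 h exposure.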

PA-1 = assay: as above; conditions: Gynecologic cancer cell panel viability, ATPlite luminescence, 48 h; series mostly up to 57.5 µM
Procedure, shortened: as §1

SKOV3 = assay: as above; conditions: Gynecologic cancer cell panel viability, ATPlite luminescence, 48 h; series mostly up to 57.5 µM
Procedure, shortened: as §1

Tov-21-G = assay: as above; conditions: Gynecologic cancer cell panel viability, ATPlite luminescence, 48 h; series mostly up to 57.5 µM
Procedure, shortened: as §1

Tov112D = assay: as above; conditions: Gynecologic cancer cell panel viability, ATPlite luminescence, 48 h; series mostly up to 57.5 µM
Procedure, shortened: as §1

[1] = qHTS assay to identify inhibitors of the type 1 interferon - major histocompatibility complex class I in skeletal muscle: Counter screen cell viability and HiBit confirmation (AID 1347412); conditions: iHSKM muscle cells + IFN-b, HiBiT or CellTiter-Glo, 24 h; for Potency: HiBiT; on all read-outs here: nearly all actives have a fitted effect of over 60% in size
Procedure, shortened: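 HLA-B*08:01–HiBiT knock-in immortalized human myoblasts (C25cl48) stimulated with 4.0 ng/ml human IFN-beta and dosed with compound in a 12-point 1:3 titration (top final 46 uM). After 24 hrs at 37 C, HiBiT lytic luminescence or CellTiter Glo ATP read out.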

OV90 = assay: Primary qHTS to identify gynecologic anti-cancer compounds using libraries of approved drugs and bioactive compounds (AID 1345084); conditions: Gynecologic cancer cell panel viability, ATPlite luminescence, 48 h; series mostly up to 57.5 µM; further: nearly all actives have a fitted effect of over 55% in size
Procedure, shortened: as §1
On the % scale 0 is the no-effect control and ±100 the full control effect; potency means the concentration at half of the fitted maximal effect.

SMILES	Potency (JEG-3)	Potency (PA-1)	Potency (SKOV3)	Potency (Tov-21-G)	Potency (Tov112D)	Potency [1]	activity change, negative = inhibition ([1]; Viability, at 45.9 µM (top of the series))	Potency (OV90)
Nc1ccccc1NC(=O)c1ccc(CNc2nccc(-c3cccnc3)n2)cc1	3.55 µM (active)	0.708 µM (active)	3.98 µM (active)	2.82 µM (active)	3.55 µM (active)	3.94 µM (active)	3.24%	–
O=C(O)C1(Cc2cccc(Nc3nccs3)n2)CCC(Oc2cccc(Cl)c2F)CC1 (centres undefined)	inactive	–	–	–	1 µM (active)	–	–	inactive
O=C(Nc1nc2cccc(-c3ccc(CN4CCS(=O)(=O)CC4)cc3)n2n1)C1CC1	–	–	inactive	–	–	–	–	inactive
O=C(Nc1cc(C(F)(F)F)cc(C(F)(F)F)c1)c1cc(Cl)ccc1O	–	1.58 µM (active)	3.55 µM (active)	8.91 µM (active)	3.55 µM (active)	15.7 µM (active)	–	8.91 µM (active)
Cc1cc(Nc2cc(CN3CCOCC3)c3nc(C)c(Cc4ccc(Cl)cc4F)n3n2)n[nH]1	–	inactive	–	–	inactive	3.52 µM (active)	–	–
CC[C@@H]1C(=O)N(C)c2cnc(Nc3ccc(C(=O)NC4CCC(N5CCN(CC6CC6)CC5)CC4)cc3OC)nc2N1C(C)C (some centres undefined)	–	0.251 µM (active)	–	–	–	6.25 µM (active)	–	15.8 µM (active) and 12.6 µM (active)
Nc1ncnc2c1c(-c1cnc3[nH]ccc3c1)nn2C1CCCC1	–	8.91 µM (active)	–	6.31 µM (active)	5.01 µM (active)	2.22 µM (active)	–	5.01 µM (active)
